Test results taken from the supplement of paper PMC4466236.
Over roughly 33,000 sequences, “E-score (dimensionless, -0.5 to 0.5)” has its median near -0.058; the highest 2% begin near 0.35. The sample as a whole holds a higher share of the highest values than the screen did.

Tested on: MvaT
Assay: PBM 8-mer E-score (mean of HK and ME arrays) (E-score (dimensionless, -0.5 to 0.5)); higher = stronger relative binding preference
Summary of the method: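 Reported values are rank-based E-scores, taken as the mean of two universal arrays and parsed with a custom script. Each 8-mer score falls between -0.5 and 0.5. The arrays, ME and HK, were double-stranded 60-mers with a constant 25-mer primer region and a variable 35-mer region covering all 8-mers. They were probed, by an earlier protocol, with full-length P. aeruginosa MvaT carrying an N-terminal glutathione S-transferase fusion.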

| Sequence | PBM 8-mer E-score |
| --- | --- |
| CCGCGCCC | -0.155 |
| TTGTTAAA | 0.346 |
| CGTCCTCA | -0.231 |
| CAGGGTTC | -0.251 |
| AAATAAAC | 0.334 |
| GAACTTGA | 0.266 |
| GAATATTA | 0.4 |
| CACAATAA | 0.351 |
| ACCTAACA | -0.00971 |
| TACACATA | 0.242 |
| CAGATTAA | 0.137 |
| ATAAAATC | 0.193 |
| CAATAAAG | 0.252 |
| AACGCGTG | -0.0417 |
| ACCTGGGG | -0.366 |
| AACATAGT | 0.25 |
| CAAATAAC | 0.341 |
| ATATAATC | 0.415 |
| CTGAATGC | -0.0524 |
| AGTATACA | 0.321 |
| GCTTATGA | -0.0922 |
| CTTTTGGC | -0.0767 |
| AGCTCGAG | -0.0655 |
| ATACACTC | 0.143 |
| GTATACGA | 0.184 |

| Sequence | PBM 8-mer E-score |
| --- | --- |
| CAATATTG | 0.377 |
| CTTTGAAA | 0.141 |
| AGGTATAA | 0.291 |
| GGGTCCAC | -0.22 |
| AAGTACTA | 0.257 |
| TCGAATCA | -0.0287 |
| ATACTAAG | 0.272 |
| AAACTTTC | 0.312 |
| ATGTGTTA | 0.258 |
| AAAAAAAA | 0.271 |
| AATAAACT | 0.293 |
| AATATACA | 0.413 |
| AAGTTATA | 0.442 |
| GCGAGTCA | -0.112 |
| AAATTTCT | 0.148 |
| AAAGTTCA | 0.322 |
| ACCCAATC | -0.0955 |
| GTTGTACA | 0.115 |
| CTTGGACA | -0.17 |
| CACATAAG | 0.122 |
| CTTTATTA | 0.402 |
| TCTATACA | 0.136 |
| AATTGGTG | 0.0491 |
| TAATAATA | 0.477 |
| AATAATGT | 0.408 |

| Sequence | PBM 8-mer E-score |
| --- | --- |
| AATTATAA | 0.468 |
| CGCACCCC | -0.26 |
| GGCGTCCA | -0.193 |
| AAATGTAG | 0.0975 |
| CGATGGTC | -0.364 |
| ATATATGC | 0.424 |
| TGATCTAA | 0.0137 |
| AAGTATAT | 0.399 |
| ATTCAACG | 0.0307 |
| AGAGAAAT | 0.134 |
| ATATAGTG | 0.329 |
| ACTTATGG | 0.206 |
| CCTATAAA | 0.211 |
| TACGACAA | 0.131 |
| CCGCAGAC | -0.181 |
| TCATCGAA | -0.15 |
| GATATATA | 0.469 |
| CACATTAG | 0.162 |
| CCTGCTCC | -0.302 |
| GTTAATTA | 0.415 |
| ATATAAAG | 0.382 |
| GAAATAGA | 0.158 |
| CATAATGC | 0.111 |
| CGTGAAGC | -0.218 |
| GTAATTGA | 0.264 |

| Sequence | PBM 8-mer E-score |
| --- | --- |
| TGATACAA | 0.145 |
| AGAATTTC | 0.122 |
| GATTCTGA | -0.00658 |
| TTGATAAA | 0.253 |
| GTAATCTA | 0.151 |
| CATTACAA | 0.166 |
| AGTTTAAC | 0.244 |
| TAGAATAA | 0.306 |
| CACAATAG | 0.176 |
| GTAATGAA | 0.00633 |
| AATATGAA | 0.329 |
| ACCCTTTC | -0.289 |
| CCCTACCC | -0.224 |
| ATATAGTC | 0.361 |
| TAAACAGA | 0.188 |
| CCTGTCCG | -0.203 |
| ATAATACC | 0.333 |
| ACAATTAT | 0.378 |
| AATCTTGT | 0.0955 |
| ATTATATA | 0.47 |
| ACAGGACT | -0.164 |
| TTAAACAA | 0.321 |
| CCTCATAA | -0.0267 |
| TAAGCCTA | -0.0915 |
| CTCTACTC | -0.0821 |

| Sequence | PBM 8-mer E-score |
| --- | --- |
| CCTACCAG | -0.279 |
| AGCGTTCC | -0.129 |
| TCGTTAAA | 0.156 |
| AAACAATG | 0.201 |
| CTCATAAA | 0.0815 |
| AAATAATA | 0.428 |
| ATTTTCGA | 0.0907 |
| CAGTGGAC | 0.0119 |
| CATATAAA | 0.365 |
| CTTATTCA | 0.194 |
| ACATACAA | 0.362 |
| CATATTTA | 0.371 |
| ACTGCGAG | -0.0652 |
| TTAAGTAA | 0.328 |
| AAGACATG | 0.0346 |
| AGCAAAAA | 0.0929 |
| CCTAATTC | 0.0847 |
| GACATAGA | 0.0048 |
| AAATATAG | 0.332 |
| CAATAATG | 0.322 |
| ATGCGCGG | -0.207 |
| AGTAATGA | 0.165 |
| ACCACATC | -0.0359 |
| AATTTAAC | 0.31 |
| TAATATAA | 0.463 |

| Sequence | PBM 8-mer E-score |
| --- | --- |
| AATTATCT | 0.296 |
| GGTCGTTA | -0.0413 |
| ATCACGGG | -0.203 |
| GGGTTGAC | -0.213 |
| GATTTTTA | 0.133 |
| GATAAAAA | 0.273 |
| CCTACAGC | -0.247 |
| CTTACGCA | -0.158 |
| GTAGGCAA | -0.171 |
| TAATTGTA | 0.305 |
| GGTATACA | 0.201 |
| ATCATTAA | 0.259 |
| AGAATATA | 0.378 |
| GGAAATCA | -0.0787 |
| AAATACTC | 0.207 |
| AAGCACAG | -0.107 |
| AATCTGCT | -0.0198 |
| ATAATTGA | 0.338 |
| ATTTATTG | 0.379 |
| CGCGTGAG | -0.167 |
| ACTAGTAT | 0.357 |
| AGCTCGGA | -0.141 |
| CATTATAC | 0.295 |
| AAACTATT | 0.371 |
| ATATATCG | 0.442 |

| Sequence | PBM 8-mer E-score |
| --- | --- |
| ATAAACTG | 0.175 |
| AAACAACA | 0.214 |
| TCCATCAA | -0.032 |
| CGGGTTCC | -0.15 |
| AACATGTC | -0.0784 |
| ACTACTTC | 0.117 |
| CAATTTAA | 0.366 |
| AAGTACTC | 0.137 |
| CATAATAG | 0.318 |
| ATAAATGA | 0.316 |
| GTAATTAA | 0.343 |
| AGGTCGCG | -0.202 |
| AATATAGG | 0.288 |
| CAATATTA | 0.373 |
| AATGTTTG | 0.212 |
| CTGTTAAA | 0.175 |
| CTATATAC | 0.377 |
| AGACTTCC | -0.21 |
| ATTAGCCC | 0.0535 |
| ACATATCG | 0.243 |
| CTTATTCC | 0.221 |
| TACTCTGA | -0.066 |
| TGGTGCAA | 0.0798 |
| GAGTTAAA | 0.25 |
| GTTTAAAA | 0.293 |

| Sequence | PBM 8-mer E-score |
| --- | --- |
| CAATCCAA | -0.0468 |
| AGTTAACG | 0.204 |
| CGGTTGCC | -0.279 |
| CCGACTAG | -0.0959 |
| GGTTTAAA | 0.31 |
| GCCTGTCC | -0.241 |
| CTGTTATA | 0.359 |
| CCACCGTC | -0.258 |
| AACTATAC | 0.227 |
| CTCCTAAA | -0.112 |
| CACATACA | 0.242 |
| AGCGTCAT | -0.205 |
| AATTTAAT | 0.431 |
| TCAATTAA | 0.237 |
| GCATATGA | 0.176 |
| CCGCAAAG | -0.132 |
| AACATCCC | 2.53e-05 |
| ATCCAAAA | 0.1 |
| AAAACAAT | 0.349 |
| ATCATATA | 0.338 |
| AAATTAAC | 0.27 |
| AATTAAAC | 0.382 |
| AACTAGGA | 0.0115 |
| CTTTAAAA | 0.287 |
| GCTATTAA | 0.272 |

| Sequence | PBM 8-mer E-score |
| --- | --- |
| AAGCGTCA | -0.00559 |
| AGTTAATG | 0.271 |
| AGTTAATC | 0.169 |
| AAAATTAT | 0.355 |
| GCTATACA | 0.135 |
| TGATATAA | 0.353 |
| ATGTATTA | 0.399 |
| AACTTATC | 0.351 |
| CCTGCTCG | -0.298 |
| GTAGTATA | 0.319 |
| AGTATTAT | 0.42 |
| CTGGGATA | -0.0515 |
| AGGCATCG | -0.134 |
| GAATCGCC | -0.206 |
| AGTTTTAC | 0.221 |
| GCCTGACA | -0.188 |
| TAGGAAGA | 0.048 |
| CAGTTATC | 0.131 |
| ACCCATTA | 0.241 |
